# Assay outcomes deposited in PubChem BioAssay by several laboratories.
# Compounds with a hit are over-represented: about 3.9% of the library has one in this group of screens.
# BoNT-F LC inh: BoNT/F light chain protease inhibitors, primary screen, biochemical, flow cytometry, MLPCN library | Botulinum neurotoxin type F light chain protease (Clostridium botulinum) | hit rate 0.22% among 360,000 | Multiplex microsphere protease cleavage assay | inhibition, % at 10 µM | AID 588497, 2011; in the data active = inhibition above about 35%, passing the limit was not always enough; inconclusive = no clear call, values can overlap the other calls; note: plate controls were buffer without enzyme for full effect and enzyme alone for no effect
# Anthrax LF inh2: Bacillus anthracis LF protease inhibitors, primary screen, biochemical, multiplex microsphere, MLPCN library; multiplex microsphere protease cleavage assay; inhibition, % at 10 µM; hit rate 0.12% among 360,000; AID 588501, 2011; note: plate controls were buffer without enzyme for full effect and enzyme alone for no effect
# BoNT A protease: BoNT/A light chain protease inhibitors, primary screen, biochemical, flow cytometry, MLPCN library; AID 588499, 2011; multiplex microsphere protease substrate cleavage; Botulinum neurotoxin type A light chain protease (Clostridium botulinum A str. ATCC 3502); hit rate 0.17% among 360,000; inhibition, % at 10 µM; note: plate controls were buffer without enzyme for full effect and enzyme alone for no effect
# Bead autofluor: counter-screen for toxin protease inhibitors: compound fluorescence. fluorescence intensity (no concentration beside the values). compound autofluorescence counterscreen, microsphere flow cytometry; hits give high values. hit rate 3.1% among 360,000. AID 624483; in the data active = fluorescence intensity above about 16000; inconclusive = no clear call, values can overlap the other calls
# MazEF act: activators of E. coli MazEF toxin-antitoxin RNase, primary screen, biochemical, fluorescence, uHTS | activation, % at 20 µM | FAM/BHQ RNA-DNA oligo cleavage fluorescence, 5 h | hit rate 0.32% among 350,000; in the data active = activation above about 50%
# BH1578 lux ind: inducers of Vibrio cholerae quorum light production without autoinducers, primary screen, BH1578 luxS cqsA deficient, single point; V. cholerae BH1578 lux reporter, luminescence, 6 h; activation, % at 18.7 µM; hit rate 0.16% among 350,000; in the data active = activation mostly above about 9.7%, no sharp cut-off; inconclusive = no clear call, values can overlap the other calls; inactive = mostly below about 3.7%
# * hit, by the source's call; i = inactive; u = inconclusive; x = no result given. Cut-off read from the data, not from the text of the source, unless noted: active = inhibition above about 30%; inconclusive = no clear call, values can overlap the other calls; inactive = below that.
SMILES,BoNT-F LC inh,Anthrax LF inh2,BoNT A protease,Bead autofluor,MazEF act,BH1578 lux ind
CCc1ccc(CN2CCN(S(=O)(=O)Cc3ccccc3)CC2)cc1,-7,-3,1,4264,-3,0
Cc1occc1-c1n[nH]c(=S)n1CC(C)C,-2,-2,-3,23617*,-6,i
O=C1CN(c2ccccc2Cl)C(=O)CN1c1ccccc1Cl,-4,-2,-1,23954*,4,i
O=C(CN1CCC(NC(=O)C2CCCCC2)CC1)Nc1ccccc1,-13,-5,-1,2921,3,-5
CCOC(=O)C1=C(O)/C(=C/c2ccc(-c3ccccc3C(=O)O)o2)SC1=Nc1ccc(C)cc1,-9,-2,10,3636,-40,i
COc1cc(OC)nc(Nc2nc(C(N)Cc3ccc(C(F)(F)F)cc3)cs2)n1 (centres undefined),-18,-4,0,3038,x,4
CCNC(=S)NNC(=O)c1csc(CC)c1,-16,0,0,3264,9,i
COC(=O)C(NC(=O)C(C)Oc1ccccc1)C(C)C (centres undefined),0,-6,u,20348*,2,i
O=C(C1=NN[C@@H]2C(=O)N(c3cccc(F)c3)C(=O)[C@H]12)c1ccc2ccccc2n1,-2,-3,1,2157,73*,i
O=C(Nc1ccccc1)c1cc2c(=O)c3ccccc3oc2nc1C(F)(F)F,-3,-4,1,8372,18,0
Cn1c(=O)c2cc(NC(=S)NC3CCCCC3)ccc2n1C/C=C/c1ccccc1,-1,-3,0,4086,x,0
Cc1ccc(C(=O)C(OC(=O)CN2C(=O)c3ccccc3C2=O)c2ccccc2)cc1C (centres undefined),1,-1,1,22707*,-6,i
COc1ccc(CN2CCC2(C)C(=O)NCc2ccc3c(c2)OCO3)c2ccccc12 (centres undefined),-6,-11,-1,4016,x,0
CCC(C)NC(=O)CSc1nc2c(sc(=S)n2Cc2ccco2)c(=O)n1-c1ccccc1 (centres undefined),4,2,0,5479,4,-1
Cc1nc(NC(=O)c2cccc(-c3cc4ccccc4oc3=O)c2)ccc1Br,5,-3,0,9407,84*,i
Cc1ccc(NC(C)c2cc(Cl)ccc2O)cc1 (centres undefined),-1,-4,u,21916*,7,i
CCCOc1cc(N(CC)CC)ccc1/C=C(/C#N)c1nc2ccc(C)cc2[nH]1,45*,2,3,23823*,-504,i
Cc1cc(C)nc(N2CCCC(C(=O)Nc3nc4ccc(S(C)(=O)=O)cc4s3)C2)n1 (centres undefined),1,1,2,22009*,-1,i
Nc1cc(N)nc(SCC(=O)NCC2CCCO2)n1 (centres undefined),-1,-1,u,20538*,-3,-6
C[C@H](CO)N1C[C@H](C)[C@H](CN(C)Cc2ccncc2)Oc2cc(-c3ccccc3F)ccc2S1(=O)=O,-3,-4,0,3399,-1,-2
COc1ccc(C(=O)Nc2ccc(C(=O)N3CCC(C)CC3)cc2)cc1OC,8,1,1,5759,6,0
C=CCn1c(SCC(=O)N2CCCC2)nc2cc(C(=O)NCC3CCCO3)ccc2c1=O (centres undefined),3,-2,1,16153*,4,-1
Cc1nn(CC(=O)Nc2ccc3c(c2)nc(CCN2CCCCC2)n3C)c(=O)c2ccccc12,-1,-1,-1,20530*,-3,0
N#Cc1ccc2sn(-c3ccccc3)c(=O)c2c1,2,-2,33*,4005,-16,-1
O=C(c1ccc(N2CCCC2=O)cc1)N1CCN(c2cccc(C(F)(F)F)c2)CC1,-3,3,2,u,2,-5
COc1ccc(-c2oc3c(c2C#CC(C)(C)O)C(OC)CCC3)cc1 (centres undefined),2,5,0,5769,x,x
Cc1ccc(NC(=O)c2ccc3c(c2)N(CC(=O)N2CCCCC2)C(=O)C(C)(C)O3)cc1,-2,-6,-2,23135*,6,-11
Cc1ccc(CSc2ncn(-c3ccccc3)n2)cc1,-8,-5,u,24543*,8,0
CCCCNC(=O)CC(C(=O)N1CCc2ccccc21)n1ccnc1 (centres undefined),4,2,0,8295,1,i
